Records with an inconclusive call do not appear. Active and inactive are the calls of the source. Unless noted, the call rests on the fitted dose curve; in most records, active means well fitted curve in the direction sought with a large enough effect in the repeat runs; inconclusive means weak or mixed curves; inactive means no such curve, though single readings can be large; an effect the other way counts as inactive or inconclusive.
Assays:
[1] = qHTS assay to identify small molecule antagonists of the peroxisome proliferator-activated receptor gamma (PPARg) signaling pathway - cell viability counter screen (AID 743194); further: nearly all actives have a fitted effect of over 55% in size
Procedure, shortened: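 PPARg-UAS-bla HEK293H cells were plated, rested 5 h at 37 C, then treated with compounds plus rosiglitazone (50 nM final) for 17 h at 37 C; viability was then read by CellTiter-Glo luminescence after 30 min at room temperature.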

[2] = qHTS assay for small molecule agonists of the antioxidant response element (ARE) signaling pathway (AID 743202; active means well fitted activation curve with a large enough effect in the signal ratio in the repeat runs, not every such curve was filed as active; the % refers to the signal ratio)
Procedure, shortened: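 Steps: seed ARE-bla HepG2 cells (2,000/well); incubate 5 h at 37 C; add compounds by pin tool; incubate 16 h at 37 C; add FRET substrate; read fluorescence after 2 h at RT.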

[3] = qHTS assay for small molecule agonists of the antioxidant response element (ARE) signaling pathway - cell viability counter screen (AID 743203; calls by dose curve; further: nearly all actives have a fitted effect of over 55% in size)
Procedure, shortened: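 Cytotoxicity was tested in parallel with the ARE reporter screen. ARE-bla HepG2 cells were exposed to compounds for 16 hrs, and viability was taken from CellTiter-Glo luminescence.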

[4] = qHTS assay for small molecule activators of the heat shock response signaling pathway - cell viability counter screen (AID 743209); further: nearly all actives have a fitted effect of over 50% in size
Procedure, shortened: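 Cytotoxicity counter screen run in parallel with the HSE beta-lactamase reporter, using the same wells. HeLa HSE-bla cells received compound for 5 h at 37 C; ATP-based CellTiter-Glo luminescence was measured after 30 min at room temperature.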

[5] = qHTS assay for small molecule activators of the heat shock response signaling pathway (AID 743210; active means well fitted activation curve with a large enough effect in the signal ratio in the repeat runs, with a control signal flat, not every such curve was filed as active; the % refers to the signal ratio;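 further: HeLa cells with beta-lactamase reporter driven by heat shock elements; series mostly up to about 63 µM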)
Procedure, shortened: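 Activation of heat shock element-controlled beta-lactamase expression is measured in HeLa cells by LiveBLAzer FRET fluorescence, with compound exposure lasting 5 h at 37 C and substrate loading 2.5 h at room temperature.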

[6] = qHTS assay to identify small molecule agonists of the peroxisome proliferator-activated receptor delta (PPARd) signaling pathway - cell viability counter screen (AID 743211); further: nearly all actives have a fitted effect of over 55% in size
Procedure, shortened: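 qHTS cell viability: PPARd-bla HEK293H; 17 h cpd, 37C; CellTiter-Glo, luminescence at 30 min RT.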

[7] = qHTS assay to identify small molecule antagonists of the peroxisome proliferator-activated receptor delta (PPARd) signaling pathway - cell viability counter screen (AID 743213); further: nearly all actives have a fitted effect of over 50% in size
Procedure, shortened: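 PPARd-bla HEK293H cells (3000/well) got compound plus 300 nM L165041 agonist for 17 h at 37 C. Viability in the same wells came from CellTiter-Glo luminescence after 30 min at room temperature.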

[8] = biological target: Peroxisome proliferator-activated receptor delta (Homo sapiens) (UniProt Q03181); assay: qHTS assay to identify small molecule antagonists of the peroxisome proliferator-activated receptor delta (PPARd) signaling pathway (AID 743215; active means well fitted inhibition curve with a large enough effect in the signal ratio in the repeat runs, not every such curve was filed as active; the % refers to the signal ratio;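 further: cells stimulated with agonist L165041 at 300 nM final during compound exposure; series mostly up to about 62 µM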)
Peroxisome proliferator-activated receptor delta (Homo sapiens), sequence (Q03181 whole entry, looked up): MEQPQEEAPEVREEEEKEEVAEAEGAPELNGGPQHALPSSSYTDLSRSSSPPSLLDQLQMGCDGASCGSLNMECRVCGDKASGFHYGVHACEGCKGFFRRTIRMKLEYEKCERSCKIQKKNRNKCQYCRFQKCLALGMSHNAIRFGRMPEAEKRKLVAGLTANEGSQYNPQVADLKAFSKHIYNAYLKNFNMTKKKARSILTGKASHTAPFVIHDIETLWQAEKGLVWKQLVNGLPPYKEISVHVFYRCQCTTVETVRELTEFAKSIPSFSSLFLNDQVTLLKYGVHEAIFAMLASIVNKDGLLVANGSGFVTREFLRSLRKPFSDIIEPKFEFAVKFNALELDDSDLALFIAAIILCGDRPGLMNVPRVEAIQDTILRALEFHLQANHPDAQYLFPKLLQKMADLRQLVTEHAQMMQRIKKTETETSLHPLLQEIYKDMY
Procedure, shortened: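 Cells: HEK293H with a UAS-driven beta-lactamase reporter responsive to PPARd. Compounds were co-added with L165041 (300 nM, final) and incubated 17 h at 37 C before a 2 h room-temperature FRET substrate step and fluorescence reading.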

[9] = qHTS assay to identify small molecule agonists of the farnesoid-X-receptor (FXR) signaling pathway - cell viability counter screen (AID 743218); further: nearly all actives have a fitted effect of over 45% in size
Procedure, shortened: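 Cells were seeded, left 5 h at 37 C and 5% CO2, then dosed with compound in DMSO for 16 h. After the beta-lactamase FRET read, CellTiter-Glo was added and luminescence measured 30 min later.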

[10] = qHTS assay to identify small molecule antagonists of the farnesoid-X-receptor (FXR) signaling pathway - cell viability counter screen (AID 743221; active means well fitted cell-killing curve with a large enough effect in the repeat runs, not every such curve was filed as active; further: nearly all actives have a fitted effect of over 50% in size)
Procedure, shortened: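 After a 5 h settling period, FXR-bla HEK 293T cells receive compound and chenodeoxycholic acid (50 uM final) and incubate 16 h at 37 C; CellTiter-Glo luminescence, read after 30 min at room temperature, reports cell viability.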

[11] = biological target: Vitamin D3 receptor (Homo sapiens) (UniProt P11473); assay: qHTS assay to identify small molecule agonists of the vitamin D receptor (VDR) signaling pathway (AID 743222; calls by dose curve)
Vitamin D3 receptor (Homo sapiens), sequence (P11473 whole entry, looked up): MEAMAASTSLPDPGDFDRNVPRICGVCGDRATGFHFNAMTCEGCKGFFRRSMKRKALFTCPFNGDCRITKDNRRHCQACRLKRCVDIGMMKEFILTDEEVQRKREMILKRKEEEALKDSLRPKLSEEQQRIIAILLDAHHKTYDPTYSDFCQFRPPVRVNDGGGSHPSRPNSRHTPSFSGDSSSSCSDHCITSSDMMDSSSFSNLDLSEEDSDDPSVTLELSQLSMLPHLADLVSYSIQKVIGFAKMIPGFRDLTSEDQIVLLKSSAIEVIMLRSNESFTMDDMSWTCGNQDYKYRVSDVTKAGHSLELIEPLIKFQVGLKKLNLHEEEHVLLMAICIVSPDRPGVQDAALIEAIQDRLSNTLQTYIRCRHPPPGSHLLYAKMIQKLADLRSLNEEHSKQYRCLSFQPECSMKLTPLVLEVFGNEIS
Procedure, shortened: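 Cells carrying a VDR-driven beta-lactamase reporter are seeded at 2,000 per well and rested 4 h. Compounds in DMSO are added for 16 h at 37C, and FRET substrate fluorescence is measured after 2 h at room temperature.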

[12] = biological target: Vitamin D3 receptor (Homo sapiens) (UniProt P11473); assay: qHTS assay to identify small molecule antagonists of the vitamin D receptor (VDR) signaling pathway (AID 743223; active means well fitted inhibition curve with a large enough effect in the signal ratio in the repeat runs, not every such curve was filed as active; the % refers to the signal ratio)
Procedure, shortened: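 Reporter line VDR-bla; stimulus 1alpha,25-(OH)2 vitamin D3, 3 nM final; compound co-addition, 16 h 37C/5% CO2; LiveBLAzer B/G substrate 2 h RT; fluorescence intensity.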

[13] = qHTS assay to identify small molecule that activate the aryl hydrocarbon receptor (AhR) signaling pathway - cell viability counter screen (AID 743086);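 further: HepG2 liver cells carrying the AhR DRE luciferase reporter; series mostly up to about 70 µM; nearly all actives have a fitted effect of over 45% in size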
Procedure, shortened: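 HepG2-AhR-luc (HG2L7.5c1) cells, 4000/well, were preincubated 5 h at 37C, exposed to compound in qHTS format for 24 hr at 37C, then given CellTiter-Fluor for 30 min; viability was read as fluorescence in the reporter wells.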

[14] = biological target: Peroxisome proliferator-activated receptor delta (Homo sapiens) (UniProt Q03181); assay: qHTS assay to identify small molecule agonists of the peroxisome proliferator-activated receptor delta (PPARd) signaling pathway (AID 743212; calls by dose curve)
Procedure, shortened: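 Cells expressing a UAS-driven beta-lactamase reporter (PPARd-bla HEK293H) were given test compounds after a 5 h settle and kept at 37 C. Reporter activity was then measured as FRET fluorescence using LiveBLAzer B/G substrate.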

[15] = qHTS assay to identify aromatase inhibitors - cell viability counter screen (AID 743084);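 further: cells stimulated with testosterone during compound exposure; nearly all actives have a fitted effect of over 55% in size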
[16] = biological target: Peroxisome proliferator-activated receptor gamma (Homo sapiens) (UniProt P37231); assay: qHTS assay to identify small molecule antagonists of the peroxisome proliferator-activated receptor gamma (PPARg) signaling pathway (AID 743191; calls by dose curve; further: series mostly up to about 63 µM; nearly all actives have a fitted effect of over 30% in size)
Peroxisome proliferator-activated receptor gamma (Homo sapiens), sequence (P37231 whole entry, looked up): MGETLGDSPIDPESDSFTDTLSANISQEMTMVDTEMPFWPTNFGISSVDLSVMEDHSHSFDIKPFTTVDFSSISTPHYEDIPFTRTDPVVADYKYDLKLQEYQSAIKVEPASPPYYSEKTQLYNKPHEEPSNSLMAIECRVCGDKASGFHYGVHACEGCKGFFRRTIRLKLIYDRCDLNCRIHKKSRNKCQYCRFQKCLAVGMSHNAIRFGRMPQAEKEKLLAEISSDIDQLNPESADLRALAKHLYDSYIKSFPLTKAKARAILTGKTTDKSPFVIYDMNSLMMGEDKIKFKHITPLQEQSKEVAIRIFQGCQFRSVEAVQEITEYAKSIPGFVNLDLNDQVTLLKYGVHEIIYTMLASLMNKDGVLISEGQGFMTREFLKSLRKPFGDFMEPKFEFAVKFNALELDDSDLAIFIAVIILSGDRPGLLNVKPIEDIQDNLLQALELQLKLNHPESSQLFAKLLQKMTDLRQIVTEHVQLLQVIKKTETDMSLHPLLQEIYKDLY
Procedure, shortened: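 GeneBLAzer PPARg UAS-bla HEK293H cells carrying a UAS-driven beta-lactamase reporter were plated at 3000 cells/well, preincubated 5 h at 37C, then given compound for 17 h at 37C; LiveBLAzer B/G FRET substrate was read after 1 h at room temperature.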

[17] = biological target: Bile acid receptor (Homo sapiens) (UniProt Q96RI1); assay: qHTS assay to identify small molecule antagonists of the farnesoid-X-receptor (FXR) signaling pathway (AID 743217; active means well fitted inhibition curve with a large enough effect in the signal ratio in the repeat runs, not every such curve was filed as active; the % refers to the signal ratio)
Bile acid receptor (Homo sapiens), sequence (Q96RI1 whole entry, looked up): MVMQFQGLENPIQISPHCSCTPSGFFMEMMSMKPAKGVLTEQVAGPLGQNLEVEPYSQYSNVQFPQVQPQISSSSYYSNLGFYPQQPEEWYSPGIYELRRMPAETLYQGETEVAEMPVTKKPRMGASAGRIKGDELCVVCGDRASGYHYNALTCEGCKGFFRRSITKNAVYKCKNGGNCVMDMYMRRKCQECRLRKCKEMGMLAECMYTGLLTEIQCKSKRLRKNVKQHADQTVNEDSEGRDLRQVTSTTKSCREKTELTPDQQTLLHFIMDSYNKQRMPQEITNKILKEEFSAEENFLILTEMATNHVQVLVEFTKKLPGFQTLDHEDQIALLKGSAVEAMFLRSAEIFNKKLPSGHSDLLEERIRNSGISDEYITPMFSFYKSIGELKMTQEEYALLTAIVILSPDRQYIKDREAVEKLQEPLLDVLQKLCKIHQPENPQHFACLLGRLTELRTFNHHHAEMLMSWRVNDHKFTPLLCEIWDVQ
Procedure, shortened: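 Cells carrying a UAS-driven beta-lactamase reporter (GeneBLAzer FXR-UAS-bla HEK 293T) were plated and rested 5 h at 37 °C. Compounds in DMSO were added alongside chenodeoxycholic acid agonist at 50 uM final and left 16 h at 37 °C before FRET substrate readout.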

[18] = biological target: Bile acid receptor (Homo sapiens) (UniProt Q96RI1); assay: qHTS assay to identify small molecule agonists of the farnesoid-X-receptor (FXR) signaling pathway (AID 743220; active means well fitted activation curve with a large enough effect in the signal ratio in the repeat runs, not every such curve was filed as active; the % refers to the signal ratio)
Procedure, shortened: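 FXR-UAS-bla HEK 293T cells carrying a UAS-driven beta-lactamase reporter were plated for 5 h at 37C/5% CO2, then exposed to DMSO-dissolved Tox21 10K compounds for 16 h at 37C. A LiveBLAzer B/G FRET substrate was loaded for 2 h at room temperature before fluorescence reading.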

[19] = biological target: Peroxisome proliferator-activated receptor gamma (Homo sapiens) (UniProt P37231); assay: qHTS assay to identify small molecule agonists of the peroxisome proliferator-activated receptor gamma (PPARg) signaling pathway (AID 743094; active means well fitted activation curve with a large enough effect in the signal ratio in the repeat runs, not every such curve was filed as active; the % refers to the signal ratio)
Procedure, shortened: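 Cells from the PPARg UAS-bla HEK293H line are plated and incubated 5 h at 37C. Compounds in DMSO are pinned in and left 17 h at 37C. LiveBLAzer B/G substrate is then added for 1 h at room temperature before fluorescence is measured.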

Measured: Potency

CCc1cccc2c(CCO)c[nH]c12
inactive: [1] | [2] | [3] | [4] | [5] | [6] | [7] | [8] | [9] | [10] | [11] | [12]

Cc1[nH]c(=O)c(C#N)cc1-c1ccc2nccn2c1
inactive: [13] | [1] | [2] | [3] | [4] | [5] | [6] | [14] | [7] | [8] | [9] | [10] | [11] | [12]

COc1nc(N)nc2c1ncn2[C@@H]1O[C@H](CO)[C@@H](O)[C@@H]1O
inactive: [15] | [13] | [1] | [3] | [4] | [5] | [6] | [10] | [11] | [12]

Cc1c(O)cccc1O
inactive: [15] | [13] | [16] | [1] | [2] | [3] | [4] | [5] | [6] | [7] | [17] | [10] | [11] | [12]

C=CCOCC(CC)(CO)COCC=C
inactive: [13] | [1] | [2] | [3] | [4] | [5] | [6] | [14] | [7] | [10] | [12]

CC(NC(CCc1ccccc1)C(=O)O)C(=O)N1C(=O)N(C)CC1C(=O)O (configuration not stated)
inactive: [1] | [2] | [3] | [4] | [5] | [14] | [7] | [8] | [17] | [18] | [10] | [11] | [12]

CCOC(=O)C(=O)OCC
inactive: [13] | [1] | [2] | [3] | [4] | [5] | [14] | [7] | [8] | [9] | [10] | [11] | [12]

CC(=O)OCC(=O)[C@@]1(O)CC[C@H]2[C@@H]3CCC4=CC(=O)CC[C@]4(C)[C@H]3C(=O)C[C@@]21C
inactive: [15] | [13] | [1] | [3] | [6] | [14]

Brc1c(NC2=NCCN2)ccc2nccnc12
inactive: [15] | [13] | [1] | [2] | [3] | [5] | [6] | [7] | [9] | [10] | [11] | [12]

NS(=O)(=O)c1cc(C(=O)NN2C[C@H]3[C@H]4CCC(C4)[C@H]3C2)ccc1Cl
inactive: [1] | [2] | [3] | [4] | [5] | [6] | [7] | [9] | [10]

CN1CCCC1
inactive: [15] | [13] | [19] | [2] | [3] | [5] | [6] | [7] | [17] | [9] | [18] | [10] | [11]
